FAS TE block: FAS thioesterase (human) inhibition; recombinant FAS-TE, OMFH fluorogenic substrate, fluorescence endpoint; 0.67% of 360,000 active; AID 602261; inhibition, % at 15 µM; P49327;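 active = compounds whose normalised, plate-corrected inhibition of enzyme fluorescence in the single-dose primary screen is 50% or more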;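 note: 0% = DMSO with enzyme and 100% = substrate without enzyme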
rCAG binder: r(CAG) repeat RNA binding. TO-PRO-1 dye displacement fluorescence. inhibition, % at 3 µM. 1.3% of 370,000 active. AID 651821;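 active = inhibition above the plate cutoff, the mean of all test compounds on that plate plus 3 SD, cut at about 35% in these data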;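 note: 0% = DMSO alone and 100% = 100 µM mitoxantrone as full dye displacement; higher means more dye released from RNA so lower well fluorescence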
NadD block: NadD (S. aureus) enzyme inhibition. purified NadD enzyme, colorimetric absorbance read-out. inhibition, % at 20 µM. 0.78% of 360,000 active. AID 602399; in the data active = inhibition above about 26%
GRIN3A LBD mod: modulates the human NR3A ligand-binding domain; NR3A LBD differential scanning fluorimetry, Tm shift; 0% = protein alone, 100% = glycine-bound protein; Tm shift relative to glycine control, % at 25 µM; 2.5% of 340,000 active;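 active = melting temperature shift of at least 10% of the positive control shift, at one fixed dose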
Active calls of the source: *; · = no result given. Most compounds without a hit are left out; they make up all but 4.3% or so of the library.

SMILES	FAS TE block	rCAG binder	NadD block	GRIN3A LBD mod
CCOC(=O)[C@@]12CN(C(=O)OC(C)(C)C)CC=C1N(Cc1ccc(OC)cc1)C(=O)[C@H]2CC(=O)NCCCN1CCCC1=O	·	3	·	·
COC(=O)c1ccc2nc(-c3ccco3)c(Cc3ccccc3OC)n2c1	·	22	·	·
O=C(c1cc(C(=O)NCCc2ccccc2)c(=O)n(CCc2ccccc2)c1)c1cc(Cl)ccc1O	28	8	6	13*
C[C@@]12CCC=C[C@H]1[C@H](c1ccoc1)N(Cc1ccccc1)C2=O	1	-8	-4	12*
CSc1nnc(Cc2ccc3c(c2)OCO3)o1	-8	-5	-2	2
CCN(CC)S(=O)(=O)c1cccc(NC(=O)CC2CCCC2)c1	2	1	-2	-2
Cn1ncc(N=Cc2ccc([N+](=O)[O-])cc2)c1C(=O)Nc1ccccc1	6	1	-9	14*
C#CCN(C[C@H]1[C@H](OC(=O)NC2CC2)[C@H](OC(=O)NC2CC2)C[C@H]2C(=O)N(c3ccccc3)C(=O)[C@@H]12)S(=O)(=O)c1ccc(C)cc1	-4	9	-6	·
COc1ccccc1-n1c(-c2cc(-c3ccc(F)cc3)n[nH]2)n[nH]c1=S	-4	9	4	19*
CC(C)(C)C(=O)NC(NC(=S)Nc1sc2c(c1C#N)CCCC2)C(Cl)(Cl)Cl (centres undefined)	31	15	13	16*
CN(CC(=O)Nc1cccc(S(=O)(=O)NC2=NCCCCC2)c1)Cc1ccc(C(C)(C)C)cc1	66*	-6	-7	-2
Cc1occc1C(=O)N/N=C/c1c[nH]c2ccccc12	-4	·	7	13*
O=C(Cc1cccs1)Nc1ccc(-c2nc3ccccc3[nH]2)cc1	5	3	-7	32*
CCOc1cc(N2CCOCC2)c(OCC)cc1NC(=O)COC(=O)C1CCCN1S(=O)(=O)c1ccccc1F (centres undefined)	2	3	-5	26*
COc1ccc(NC(=O)CSc2nnc(-c3n[nH]c4c3CCC4)n2N)cc1	·	0	·	·
CCCCCCCCCCCCCCCC[N+](C)(C)CCN(Cc1ccc(OC)cc1)c1ncccn1	-128	·	75*	23*
CC(C)(C)Nc1nc(SCC(=O)Nc2ccccc2Cl)nc(N2CCOCC2)n1	19	-8	-6	17*
CC1CCN(CCCNc2cc(NCCO)c([N+](=O)[O-])c3nonc23)CC1	-1	6	-6	-1
Cc1ccc(SCc2c(C(=O)N/N=C/c3ccccc3)nnn2-c2nonc2N)cc1	18	6	-1	33*
CCOC(=O)Cc1csc(NC(=O)c2sc3nc4ccc(CC)cc4cc3c2N)n1	-15	44*	16	-1
Cc1cc(C)cc(NC(=O)OC2CC3CC2[C@H]2CCCCN2[C@H]3Cc2ccccc2)c1 (some centres undefined)	·	6	·	·
Nc1nonc1N/N=C\c1ccccc1	1	0	-4	18*
CCCn1c(=O)c(C(=O)NNC(=O)c2ccc(Cl)cc2Cl)c(O)c2ccccc21	5	1	22	-5
O=[N+]([O-])c1ccc(Nc2ccccc2)c2nonc12	-8	5	-3	-5
N#Cc1cccc(NC(=O)CC2CCCCC2)c1	10	-6	-5	12*
SMILES	FAS TE block	rCAG binder	NadD block	GRIN3A LBD mod
Cc1ccc(NC(=O)c2c(C)noc2-c2snnc2C)cc1	33	-2	0	12*
CC(C)C[C@@]12C(=O)N(c3cccc(Br)c3)C(=O)N1[C@H](c1ccc(F)cc1)[C@@H]1C(=O)N(C3CCCCC3)C(=O)[C@@H]12	86*	5	19	1
N#Cc1cc(-c2ccccc2)nc(N2CCNCC2)n1	-8	4	-4	11*
Brc1ccc(-c2nn3c(-c4ccccc4)nnc3s2)o1	·	8	·	·
COc1ccccc1C(=O)N1CCC2CCN(C(=O)c3ccccc3)C2C1 (centres undefined)	·	-1	·	·
CC(=O)Nc1ccc(-c2csc(Nc3cccc(C)n3)n2)cc1	11	9	-1	26*
O=C(COC(=O)c1ccco1)NCc1ccc2c(c1)OCO2	-6	-2	-3	-3
CC(=O)Nc1ccc(C(=O)Nc2ccc(S(=O)(=O)Nc3nccc(C)n3)cc2)cc1	-3	4	1	-3
CC1(C)Cc2c(cnn2-c2ccccc2)C(NC(=O)CCc2ccc(=O)[nH]n2)C1 (centres undefined)	-5	-4	-3	13*

High-throughput results from PubChem.
